Molecules are shown by their SMILES. Activity calls are given as the source filed them. Unless noted, the rule behind the calls is not given here.

Experiment [1] in a line: kinase inhibitors against Plasmodium liver-stage infection, cell-based, known kinase inhibitor set, luminescence, hepatoma host viability (AID 624392).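 Note: infected cells incubated roughly two days before readout.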 The following applies: Plasmodium liver stage in hepatoma cells, luciferase luminescence, concentration not given here; liver cell % of control: measured here: host liver cell viability; parasite % of control: stronger effect = lower value.

Experiment [2] in a line: modulators of glucocorticoid suppression of NF-kB, cell-based, luciferase, IL-1B stimulus, dexamethasone (AID 624486).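 For percent of negative control (+Dex): 100% = mean signal of vehicle control wells on the plate.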 The following applies: NF-kB luciferase reporter, IL-1B + dexamethasone, luminescence; percent of negative control (+Dex): actives lie on both sides, concentration not given here; z-score: measured here: IL-1B alone, no Dex. A general note: A reporter such as luciferase makes a cellular process visible.

Experiment [3] can be described thus: kinase inhibitors altering Pseudomonas killing of worms, whole organism (AID 651566).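 Note: tested at 14 µM; sign flipped so higher z means a lower ratio.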 The following applies: C. elegans killed by P. aeruginosa, survival ratio.
The nature of experiment [4]: activators of macrophage pro-inflammatory response, cell-based, murine, luminescence (AID 652131). The following applies: murine macrophage pro-inflammatory reporter, stronger effect = higher value.
The target in experiment [5] is Cellular tumor antigen p53 (Homo sapiens) (UniProt P04637). As to the kind of experiment: kinase inhibitors altering GFP-p53 stability in HPV16-positive cells, imaging, known kinase inhibitor set, EGFP/DsRed ratio (AID 1053116).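 Note: cells exposed to compounds for 24 h at 37 °C before reading.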 The following applies: stronger effect = higher value; EGFP object count: measured here: GFP-p53 positive objects count.
Experiment [6] in a line: IRF3 reporter activation in THP-1 macrophages, cell-based, PMA-stimulated THP-1, luminescence (AID 1053176). The following applies: PMA-differentiated THP-1, IRF3 reporter luminescence; stronger effect = higher value.
The nature of experiment [7]: survival rescue of mitochondrial mutant cells in low glucose, primary screen, MELAS cybrids, Rieske KO mouse fibroblasts, CellTiter-Glo (AID 1508586;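 active = mean z-score across replicates of 1.96 or higher in either the MELAS or the Rieske mutant cell line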;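 note: z relative to plate mean and SD of compound and empty wells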).
Setting [8] is: MELAS cybrid survival, CellTiter-Glo 48 h, stronger effect = higher value.
[9] abbreviates: Rieske KO mouse fibroblast survival, CellTiter-Glo 72 h.

Sequence of Cellular tumor antigen p53 (Homo sapiens) (P04637 whole entry, looked up): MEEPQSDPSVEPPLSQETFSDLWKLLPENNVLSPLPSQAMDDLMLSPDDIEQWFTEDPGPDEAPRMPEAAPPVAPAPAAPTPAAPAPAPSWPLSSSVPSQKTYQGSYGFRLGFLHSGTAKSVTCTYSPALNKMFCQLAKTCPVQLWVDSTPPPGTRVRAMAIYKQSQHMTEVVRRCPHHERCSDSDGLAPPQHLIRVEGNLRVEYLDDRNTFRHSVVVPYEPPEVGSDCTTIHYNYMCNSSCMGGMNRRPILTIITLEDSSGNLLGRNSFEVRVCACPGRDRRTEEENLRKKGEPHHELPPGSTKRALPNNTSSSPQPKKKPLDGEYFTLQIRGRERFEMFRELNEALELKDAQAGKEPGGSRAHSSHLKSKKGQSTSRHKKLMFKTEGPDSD

In experiment [1], `NS(=O)(=O)c1ccc(NC2CC(c3cccc(O)c3)NN2)cc1` (stereo not given) came in with a liver cell % of control of 92.2%. Further, in experiment [1], the parasite % of control is 101% (inactive). Besides, the percent of negative control (+Dex) in experiment [2] was 81.5% (inactive). For the same molecule, the z-score is -0.55 in experiment [2]; -1.21 (inactive) in experiment [3]; 1.01 (inactive) in experiment [4]; 1.31 (inactive) in experiment [7] (setting [8]); -0.281 in experiment [7] (setting [9]). The EGFP object count in experiment [5] was determined as 5.5. Besides, the EGFP/DsRed ratio in experiment [5] was 0.108 (inactive). Further, the fraction signal in experiment [6] is -0.0035 (inactive).

With `c1ccc(COc2ccc(Nc3ncnc4ccc(-c5ccco5)cc34)cc2)cc1`, in experiment [1], the liver cell % of control came to 99%. In addition, in experiment [1], the parasite % of control was 71.7% (inactive). For the same molecule, in experiment [2], the percent of negative control (+Dex) was 106% (inactive). For the same molecule, the z-score is 1.01 in experiment [2]; 0.34 (inactive) in experiment [3]; -1.14 (inactive) in experiment [4]; -0.351 (inactive) in experiment [7] (setting [8]); -0.356 in experiment [7] (setting [9]). Also, the EGFP object count in experiment [5] is 3. Also, the EGFP/DsRed ratio in experiment [5] was 0.073 (inactive). Also, the fraction signal in experiment [6] was 0.006 (inactive).

In experiment [1], `O=C1NC(=O)C(c2cccc(Cl)c2)=C1Nc1ccc(Cl)c(C(=O)O)c1` came in with a liver cell % of control of 102%. Moreover, the parasite % of control in experiment [1] is 122% (inactive). Further, the percent of negative control (+Dex) in experiment [2] is 96.5% (inactive). The z-score in experiment [2] is 0.205; in experiment [3], -0.33 (inactive); in experiment [4], -0.043 (inactive); in experiment [7] (setting [8]), -0.755 (inactive); in experiment [7] (setting [9]) it was -0.327. Moreover, the EGFP object count in experiment [5] came out at 2.5. Besides, the EGFP/DsRed ratio in experiment [5] was 0.103 (inactive). In experiment [6], the fraction signal was 0 (inactive).

In the case of `COc1ccc(-c2nn3ncccc3c2-c2ccnc(Nc3cccc(C(F)(F)F)c3)n2)cc1`, the liver cell % of control in experiment [1] stood at 92.5%. In addition, the parasite % of control in experiment [1] was 122% (inactive). Besides, the percent of negative control (+Dex) in experiment [2] is 90.5% (inactive). Besides, the z-score in experiment [2] is 0.64; in experiment [3] it was 0.3 (inactive); in experiment [4], 0.045 (inactive); in experiment [7] (setting [8]), 1.24 (inactive); in experiment [7] (setting [9]) it was -0.239. In addition, the EGFP object count in experiment [5] worked out at 4.5. Also, the EGFP/DsRed ratio in experiment [5] is 0.0918 (inactive). The fraction signal in experiment [6] is 0.002 (inactive).

In turn, `CCn1c(-c2nonc2N)nc2ccccc21` returned a liver cell % of control in experiment [1] of 97.5%. Also, the parasite % of control in experiment [1] is 113% (inactive). Further, the percent of negative control (+Dex) in experiment [2] was 80% (inactive). Also, the z-score in experiment [2] was -0.405; in experiment [3] it was 0.585 (inactive); in experiment [4] it was 0.013 (inactive); in experiment [7] (setting [8]), -0.294 (inactive); in experiment [7] (setting [9]), -0.443. The EGFP object count in experiment [5] worked out at 3. In addition, the EGFP/DsRed ratio in experiment [5] was 0.0652 (inactive). For the same molecule, in experiment [6], the fraction signal was -0.0025 (inactive).

In the case of `CC1(C)CC(n2cnc(-c3ccc(F)cc3)c2-c2ccnc(N)n2)CC(C)(C)N1`, the liver cell % of control in experiment [1] was determined as 79.9%. For the same molecule, the parasite % of control in experiment [1] is 131% (inactive). The percent of negative control (+Dex) in experiment [2] was 110% (inactive). The z-score is 1.77 in experiment [2]; 0.485 (inactive) in experiment [3]; 1.82 (inactive) in experiment [4]; -0.417 (inactive) in experiment [7] (setting [8]); 0.00971 in experiment [7] (setting [9]). Moreover, in experiment [5], the EGFP object count worked out at 4. For the same molecule, the EGFP/DsRed ratio in experiment [5] is 0.0677 (inactive). Further, in experiment [6], the fraction signal was 0.0175 (inactive).

In experiment [1], `CS(=O)(=O)Nc1cccc(-c2ccc3c(NC(=O)C4CC4)n[nH]c3c2)c1` registered a liver cell % of control of 89.6%. Moreover, the parasite % of control in experiment [1] was 233% (inactive). In addition, the percent of negative control (+Dex) in experiment [2] is 96% (inactive). Further, the z-score is 0.535 in experiment [2]; 0.185 (inactive) in experiment [3]; -0.214 (inactive) in experiment [4]; -0.446 (inactive) in experiment [7] (setting [8]); -0.47 in experiment [7] (setting [9]). The EGFP object count in experiment [5] was determined as 7. For the same molecule, the EGFP/DsRed ratio in experiment [5] was 0.137 (inactive). The fraction signal in experiment [6] is -0.0065 (inactive).

For `CCn1c(-c2nonc2N)nc2ccncc21`, the liver cell % of control in experiment [1] was found to be 99.1%. Besides, the parasite % of control in experiment [1] is 98.3% (inactive). For the same molecule, the percent of negative control (+Dex) in experiment [2] was 93.5% (inactive). Also, the z-score in experiment [2] is -0.26; in experiment [3], -0.61 (inactive); in experiment [4], -0.193 (inactive); in experiment [7] (setting [8]), -0.197 (inactive); in experiment [7] (setting [9]) it was -0.472. Also, the EGFP object count in experiment [5] was determined as 4. Also, the EGFP/DsRed ratio in experiment [5] was 0.405 (inactive). Besides, the fraction signal in experiment [6] is -0.004 (inactive).

In experiment [1], `COc1cc(/C=N/Nc2ncnc3c2cnn3-c2ccccc2)ccc1O` gave a liver cell % of control of 108%. The parasite % of control in experiment [1] is 61% (inactive). Further, the percent of negative control (+Dex) in experiment [2] is 92% (inactive). Further, the z-score in experiment [2] is 0.145; in experiment [3] it was 0.145 (inactive); in experiment [4], -0.075 (inactive); in experiment [7] (setting [8]), 1.22 (inactive); in experiment [7] (setting [9]), 0.165. In addition, the EGFP object count in experiment [5] was 4.5. For the same molecule, in experiment [5], the EGFP/DsRed ratio is 0.778 (inactive). In addition, the fraction signal in experiment [6] is -0.007 (inactive).

Consider `O=C1Nc2ccccc2/C1=C1\CCc2cc(O)ccc21`, for which, in experiment [1], the liver cell % of control is 77.7%. Also, the parasite % of control in experiment [1] was 108% (inactive). The percent of negative control (+Dex) in experiment [2] was 114% (inactive). Also, the z-score is 1.81 in experiment [2]; -1.72 (inactive) in experiment [3]; 3.73 (inactive) in experiment [4]; -0.0823 (inactive) in experiment [7] (setting [8]); -0.0427 in experiment [7] (setting [9]). Further, the EGFP object count in experiment [5] amounted to 8.5. In addition, the EGFP/DsRed ratio in experiment [5] is 0.108 (inactive). In addition, the fraction signal in experiment [6] was -0.013 (inactive).

Regarding `CN1CCC(n2cnc(-c3ccc(F)cc3)c2-c2ccnc(N)n2)CC1`, the liver cell % of control in experiment [1] was found to be 83.2%. In addition, the parasite % of control in experiment [1] is 168% (inactive). For the same molecule, the percent of negative control (+Dex) in experiment [2] is 107% (inactive). The z-score in experiment [2] was 2.09; in experiment [3] it was 0.34 (inactive); in experiment [4] it was 3.77 (inactive); in experiment [7] (setting [8]), -0.312 (inactive); in experiment [7] (setting [9]), -0.31. The EGFP object count in experiment [5] was 1.5. For the same molecule, the EGFP/DsRed ratio in experiment [5] was 0.024 (inactive). Moreover, the fraction signal in experiment [6] was -0.004 (inactive).

Take `COc1cc2ncn(-c3cc(OCc4ccccc4C(F)(F)F)c(C(=O)N(C)C)s3)c2cc1OC`: the liver cell % of control in experiment [1] amounted to 104%. Further, the parasite % of control in experiment [1] was 116% (inactive). Further, the percent of negative control (+Dex) in experiment [2] was 89.5% (inactive). The z-score in experiment [2] is -0.475; in experiment [3], 0.535 (inactive); in experiment [4], 0 (inactive); in experiment [7] (setting [8]), 0.0168 (inactive); in experiment [7] (setting [9]) it was -0.0859. Also, the EGFP object count in experiment [5] was determined as 8.5. Besides, the EGFP/DsRed ratio in experiment [5] is 0.396 (inactive). Also, the fraction signal in experiment [6] is -0.002 (inactive).

In experiment [1], `NS(=O)(=O)c1ccc(N=Nc2c(=O)[nH]c3ccc4[nH]cccc4c23)cc1` showed a liver cell % of control of 108%. The parasite % of control in experiment [1] was 91% (inactive). In addition, in experiment [2], the percent of negative control (+Dex) is 144% (active). Moreover, the z-score in experiment [2] is 1.98; in experiment [3], 1.48 (inactive); in experiment [4], -1.63 (inactive); in experiment [7] (setting [8]) it was 2.43 (active); in experiment [7] (setting [9]) it was 0.199. Besides, the EGFP object count in experiment [5] stood at 1.5. Also, the EGFP/DsRed ratio in experiment [5] is 0.0128 (inactive). Besides, in experiment [6], the fraction signal is -0.0065 (inactive).

In turn, `COC(=O)c1ccc2c(c1)/C(=C\c1cc(Br)c(O)c(Br)c1)C(=O)N2` gave a liver cell % of control in experiment [1] of 150%. Moreover, the parasite % of control in experiment [1] is 12.2% (active). In addition, in experiment [2], the percent of negative control (+Dex) was 110% (inactive). For the same molecule, the z-score is 0.355 in experiment [2]; -0.645 (inactive) in experiment [3]; -0.838 (inactive) in experiment [4]; -0.186 (inactive) in experiment [7] (setting [8]); -0.227 in experiment [7] (setting [9]). In addition, the EGFP object count in experiment [5] came out at 1. In experiment [5], the EGFP/DsRed ratio is 0.00779 (inactive). Further, the fraction signal in experiment [6] is -0.012 (inactive).

As for `COc1cc(Nc2ncc3c(C)nc(-c4cccc(C(F)(F)F)c4)n3n2)cc(OC)c1OC`, in experiment [1], the liver cell % of control was 91.6%. Besides, the parasite % of control in experiment [1] is 120% (inactive). Further, the percent of negative control (+Dex) in experiment [2] was 59.5% (inactive). The z-score in experiment [2] was -3.31; in experiment [3], 0.325 (inactive); in experiment [4] it was -0.389 (inactive); in experiment [7] (setting [8]), 1.04 (inactive); in experiment [7] (setting [9]) it was 0.168. Besides, the EGFP object count in experiment [5] was found to be 11. The EGFP/DsRed ratio in experiment [5] was 0.172 (inactive). Moreover, the fraction signal in experiment [6] is 0.005 (inactive).

The values are drawn from PubChem BioAssay.
